# Source: ChEMBL document CHEMBL3988442, “University of Dundee, Small-Polar-MMV Screening Library” (2021)
# The whole screen tested about 85,000 compounds, of which about 440 (0.52%) showed an effect of 50% or more. The list comes from a sample in which strong results are over-represented; it also holds similar structures and randomly drawn compounds.
# Assay: In vitro enzyme assay to detect hydrolysis of chlorophenol red-beta-D-[…] directly proportional to the number of Toxoplasma stably expressing beta-galactosidase
# Type: functional, organism-based, Toxoplasma gondii
# Parameters: scale not given: in the data most compounds retested in dose-response had high values
SMILES,Percent Effect (50 µM) [%],Percent Effect (10 µM) [%]
COC(=O)c1cnc(O)cn1,0.4239,
Cc1cccc(CC(=O)NCC2CCCNC2)c1 (stereo not given),-6.216,
Oc1cc(C2CCCN(Cc3cccs3)C2)nc(-c2ccccn2)n1 (stereo not given),,33.79
Cc1nn(C)c2c(NCCCn3cccn3)nc(C(C)C)nc12,,10.17
COc1ccc(C2CCCN2c2ccnc(C)c2Cl)c(OC)c1 (stereo not given),,50.91
CCC(=O)NC(C)(C#N)C(C)C (stereo not given),2.056,
O=C(c1ccc2c(c1)OCCCO2)N1CCCC(n2ccnc2)C1 (stereo not given),,-11.97
CCC(=O)NC1CCCN(Cc2ccc(NC(C)=O)cc2)C1 (stereo not given),,8.052
CCn1cc(CN(C)S(=O)(=O)c2ccc(Cl)cc2)cn1,,4.304
N#Cc1c(Cl)nsc1NCc1cccnc1OC1CCCC1,,78.06
O=C(NCCn1cnc(C2CCCC2)cc1=O)NCc1cccs1,,56.76
O=S1(=O)CCC(NC2CCNCC2)C1 (stereo not given),0.6188,
Cc1cc(C(=O)NCC(C)C)nn1C,,9.135
O=C1CN(CC(=O)N2CCc3sccc3C2)CCN1,8.555,
CC(O)CNCc1ccc(OCc2ccc3c(c2)OCCO3)cc1.Cl (stereo not given),,-0.2514
COc1cccc2c1OCC(CNS(C)(=O)=O)C2 (stereo not given),14.05,
COCCCC1CCNCC1,4.614,
Cc1[nH]c2ccccc2c1-c1ccnc(NCCN2CCCCC2)n1,,28.85
CC(C)[C@@H]1CN(C(=O)c2ccc(O)cn2)C[C@H]1N(C)C,-13.98,
O=C(NCCN1CCOCC1)c1ccc(-n2ccc3ccccc32)s1,,-1.22
Cc1scc(-c2nnc(SCC(N)=O)n2C)c1C,-29.64,
c1nc(CCNc2nc(C3CC3)nc3c2CCNCC3)c[nH]1,,13.19
Cc1cc(C(=O)N(C)Cc2cccs2)nc(N2CCOCC2)n1,,-10.44
Cc1nn(C)c2nc(-c3ccccn3)nc(NCCCOC(C)C)c12,,-3.21
Oc1cc(C2CCCCN2Cc2cccs2)nc(-c2ccccn2)n1 (stereo not given),,91.06
C=C(C)C(C)(C)C(=O)N[C@@H]1COCC[C@H]1O,16.24,
CCCN1CCC(C(N)=O)CC1,-22.14,

SMILES,Percent Effect (50 µM) [%],Percent Effect (10 µM) [%]
Cc1ccc(C(=O)NCCCN2CCCC2)cc1,3.9,
CC(C)c1cc(=O)[nH]c(C(C)(C)N)n1.Cl,,21.75
COCCn1cnnc1CNc1cc(C)nc2c(C)c(C)nn12,,-11.49
NC(=O)Cc1ccc(-c2ccc(C(N)=O)c(Cl)c2)cc1,-4.393,
O=C(NC1CN(c2ccc(C(F)(F)F)cn2)C1)C1CC1,-14.77,
O=C(Cc1ccccc1)NCc1ccncc1,2.374,
Cc1ccc(CNC(=O)c2cc(NC(=O)C3CC3)n(C)n2)o1,,2.088
Nc1nnc(SCc2cn3ccccc3n2)s1,-6.062,
O=C(c1ccc(O)nc1)N1CCCCCCC1,-10.69,
CC(Cn1cccn1)NC(=O)c1cncc(Br)c1 (stereo not given),6.883,
Cc1c(Cl)cccc1NC(=O)CSc1nnc[nH]1,-6.056,
Oc1ccccc1CN1CCCCCC1c1cccs1 (stereo not given),,10.91
COc1ncccc1-c1csc(NCCSC)n1,98.47,
Cc1ccc([C@]2(O)CC[C@H]3CN(Cc4cccc(F)c4F)C[C@H]32)nc1.O=C(O)CC(O)(CC(=O)O)C(=O)O,,-4.995
CCN(CCCOC)CC(=O)Nc1cccc(OC)c1,-2.356,
COc1ccc(N2CCCN(CC(=O)N3CCNC(=O)C3)CC2)cc1,,-0.2401
COC(=O)c1cnc(C)c(OC)c1,-7.167,
Cl.NC1CCc2nc(-c3ccncc3)nc(Nc3cccc(F)c3)c2C1 (stereo not given),,92.97
CC(N)c1ccccc1N1CCOCC1 (stereo not given),0.1688,
c1cnc(-c2nn3c(CN4CCCCC4)nnc3s2)cn1,,70.51
O=C(NCc1cn2ccccc2n1)c1ccc(=O)oc1,-17.09,
COc1ccc(CC(C)(C#N)NC(C)=O)cc1OC (stereo not given),14.61,
CNS(=O)(=O)c1ncccc1N,-16.66,
Cc1ccccc1CC(=O)NCC(F)(F)F,-13.95,
CC(=O)N1CCN(C(=O)CCC(C)C)CC1,-13.31,
Cc1nnsc1CN(C)C(=O)c1ccccc1,22.64,
CCCn1c(N2CCCCC2)nc2c(C)nn(C)c2c1=O,,85.32

SMILES,Percent Effect (50 µM) [%],Percent Effect (10 µM) [%]
Cn1cc(C(=O)NCCc2noc(C3CC3)n2)cn1,-7.141,
CCN(CCNS(=O)(=O)N1CCOCC1)C(=O)OC(C)(C)C,,51.95
COc1cc2cc(C(=O)O)n(C)c2c(OC)c1OC,,-3.347
O=C(c1ccc(F)cc1)C(O)O,0.6979,
O=C(NC1CCCSC1)N(CCO)C1CC1 (stereo not given),98.6,
CCc1ncc(C(=O)N2CCOCC2CC(=O)c2ccccc2)s1 (stereo not given),,3.663
CC(C)C(=O)Nc1cccc(CN)c1,-3.402,
Cc1nc(C2(O)CCCNCC2)sc1CCOc1ccc(F)c(F)c1.Cl (stereo not given),,36.46
CN(C)c1cc(CNC(=O)c2ccncc2)ccn1,-1.688,
Cn1cc(NC(=O)CC2C=CCC2)cc(Br)c1=O (stereo not given),-2.451,
Cc1nn(C)c2c(N3CCC(C)CC3)nc(C3CC3)nc12,,6.306
CC(C)COCC1CCNCC1,3.232,
CCN(CC(=O)NC)C(=O)C(C)SC (stereo not given),23.69,
CS(=O)(=O)Nc1nn(Cc2ccc(F)cc2)cc1Br,,62.42
Cc1ccc(CC(=O)Nc2cc(C(C)C)n[nH]2)cn1,,86.76
O=C(O)C1CCCN1c1nc(-c2ccc(Cl)c(Cl)c2)cc(C(F)(F)F)n1 (stereo not given),,13.78
COc1c(CNC2(c3noc(C)n3)CCC2)c(C)nn1C.Cl,,55.08
NCC(c1ccccc1)N1CCc2sccc2C1 (stereo not given),,-0.2514
CC(CSc1n[nH]c(-c2ccccn2)n1)CS(C)(=O)=O (stereo not given),14.41,
Cc1cc(C(=O)N(C)Cc2cccs2)nc(N2CCCCC2)n1,,73.87
N#CCC(=O)Nc1ccc(N2CCOCC2)cc1,-1.188,
Cc1ncc(CNCCO)c2cc(C(=O)c3ccc(Br)cc3)oc12.Cl,,76.96
c1cc(-c2nn3c(CN4CCOCC4)nnc3s2)ccn1,,60.13
O=C(CCC1CCCCC1)NCc1c[nH]nn1,1.133,
Cn1nc(-c2nc(C(C)(C)C)no2)ccc1=O,3.371,
O=C(c1cnc(-c2cccnc2)nc1)N1CCSCC1,,1.887
